{"source": "PubChem BioAssay AID493170", "about": "(National Center for Advancing Translational Sciences (NCATS), 2011)", "note": "Records with an inconclusive call do not appear. Unmarked numbers belong to inactive results. Activity calls are given as the source filed them. Calls follow the shape of the dose curve; as a rule, active = well fitted inhibition curve with a large enough effect; inconclusive = small, poorly fitted or top-dose-only effect, or effect the other way; inactive = flat fitted curve, though single readings scatter. % is scaled to controls: 0 for no effect and ±100 for the full control effect; potency is read from the fitted curve at half-maximal effect."}
{"target": "Ubiquitin carboxyl-terminal hydrolase 2 (Homo sapiens) (UniProt O75604)", "sequence (O75604 whole entry, looked up)": "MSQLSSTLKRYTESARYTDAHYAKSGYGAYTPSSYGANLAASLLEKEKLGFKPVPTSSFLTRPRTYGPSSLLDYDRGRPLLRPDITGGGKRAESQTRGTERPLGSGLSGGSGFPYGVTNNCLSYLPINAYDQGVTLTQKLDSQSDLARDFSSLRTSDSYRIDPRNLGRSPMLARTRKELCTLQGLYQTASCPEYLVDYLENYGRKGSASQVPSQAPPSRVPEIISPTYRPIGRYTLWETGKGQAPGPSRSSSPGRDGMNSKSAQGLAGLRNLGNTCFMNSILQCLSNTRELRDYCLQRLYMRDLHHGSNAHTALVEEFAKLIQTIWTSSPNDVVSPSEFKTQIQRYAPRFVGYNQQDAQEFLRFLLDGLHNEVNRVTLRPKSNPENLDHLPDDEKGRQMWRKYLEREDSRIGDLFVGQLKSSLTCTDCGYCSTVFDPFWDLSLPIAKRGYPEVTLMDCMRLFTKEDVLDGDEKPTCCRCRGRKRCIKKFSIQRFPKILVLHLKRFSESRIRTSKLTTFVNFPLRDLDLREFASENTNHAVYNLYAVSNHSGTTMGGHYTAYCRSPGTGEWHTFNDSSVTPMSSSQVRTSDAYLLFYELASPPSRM", "experiment": "Ub-rhodamine 110 based assay for inhibitors Ubiquitin-specific Protease USP2a; also: nearly all actives have a fitted effect of over 50% in size", "details": "USP2a Ub-rhodamine110 cleavage, fluorescence; series mostly up to 38.3 µM; activity change, negative = inhibition: at the top concentration", "excerpt": "NIH Molecular Libraries Probe Centers Network [MLPCN] NIH Chemical Genomics Center [NCGC] MLPCN Grant: XO1-MH079852-01 PI Name: Nicholson, Ben. Progenra Inc, Malvern, PA NCGC Assay Overview: Homeostasis of cellular proteins is maintained through a combination of synthesis and degradation. The pathway that accounts for the majority of protein degradation is the ubiquitin-proteasomal pathway. Ubiquitin (Ub) is highly conserved in all cells and the generation of a multi-Ub chain typically targets proteins for degradation by the proteasome. However, ubiquitination is highly reversible and dynamic. Deubiquitination, the reverse process, is catalyzed through the action of enzymes referred to as isopeptidases or deubiquitinating enzymes (DUBs). This group of enzymes is collectively responsible for maintaining adequate pools of free ubiquitin and regulating the ubiquitination status of cellular proteins. The class of DUBs referred to as the ubiquitin-specific proteases (USP) family functions endoproteolytically to cleave Ub chains from a wide range of protein substrates. USP2a deubiquitinates fatty acid synthase (FASN) which has recently been identified as an emerging oncology target. To identify inhibitors of USP2a a cell-free assay was employed. This assay measures cleavage of a profluorescent substrate (Ub-Rhodamine 110; Boston Biochem Cat#: U-555) by USP2a. The assay gives a fluorescent read-out at excitation/emission wavelengths of 485/531. The USP2a enzyme was provided by Progenra, Inc. licensed for sale by LifeSensors, Inc.\nNCGC Assay Protocol: The assay buffer, prepared fresh at the day of the assay, contains 20mM Tris-HCl pH 8.0, 2mM CaCl2, 2mM beta-Mercaptoethanol, 0.05% CHAPS. 3uL of 10 nM (5 nM final) USP2a, was dispensed into a medium-binding black solid Kalypsys 1,536 well plate using the Kalypsys dispenser. The assay plate was then pinned with 23nL compounds in DMSO with a Kalypsys pintool in columns 5-48 (0.3% final DMSO concentration). The negative control was buffer/DMSO only in column 3. The assay plate is incubated at RT for 30min. Subsequently, 3uL of 300 nM Ub-Rhod110 (150 nM final) was dispensed into the plate using a Kalypsys dispenser. Plates were read after every minute for 7 min on a ViewLux (Perkin Elmer) plate reader using the following wavelengths: Ex 485nm /Em 531nm. Data were normalized to the AC100 inhibition (buffer alone). Concentration-response curves were fitted to the normalized data and the concentration-response curves were then classified based on curve quality (r2), response magnitude and degree of measured activity. The time zero reading was used to flag fluorescence artifacts.", "units": {"activity change, negative = inhibition": "%"}}
{"smiles": "Nc1ccc(S(=O)(=O)N2CCCCC2c2cccnc2)cc1", "note": "(stereo unspecified)", "activity change, negative = inhibition": -0.331}
{"smiles": "O=C1NC(=O)[C@]2(Cc3ccccc3N3CCN(c4ccccc4)CC32)C(=O)N1Cc1ccccc1", "note": "(stereo partly specified)", "Potency": "6.31 µM (active)"}
{"smiles": "COc1ccc(S(=O)(=O)Cc2ccc(C(=O)N3CCC4(CC3)OCCO4)o2)cc1", "activity change, negative = inhibition": -1.83}
{"smiles": "O=C(O)c1cccc2c1NC(C(=O)O)C1CC(Sc3ccccc3[N+](=O)[O-])C(Cl)C21", "note": "(stereo unspecified)", "Potency": "5.01 µM (active)"}
{"smiles": "FC(F)(F)c1ccc2c(c1)N(CCCN1CCN(CCCl)CC1)c1ccccc1S2", "activity change, negative = inhibition": -0.395}
{"smiles": "O=c1[nH]c(=O)n(Cc2ccc(F)cc2)c(O)c1C=NCCCn1ccnc1", "activity change, negative = inhibition": -2.32}
{"smiles": "CC1Oc2cc3c(-c4c(O)cc(O)c5c(O)c6c(cc45)OC(C)C(C)C6=O)c(O)cc(O)c3c(O)c2C(=O)C1C", "note": "(stereo unspecified)", "Potency": "2 µM (active)"}
{"smiles": "O=C(COc1ccc(S(=O)(=O)N2CCOCC2)cc1)N1CCN(Cc2ccc3c(c2)OCO3)CC1", "activity change, negative = inhibition": -0.487}
{"smiles": "CCCCn1c(=O)c(C(=O)Nc2ccccc2S(N)(=O)=O)c(O)c2ccccc21", "Potency": "10 µM (active)"}
{"smiles": "Cc1nn(Cc2ccc(Cl)cc2Cl)c(Cl)c1C(=O)Nc1ccc(OC(F)F)cc1", "activity change, negative = inhibition": -24.9}
{"smiles": "CCCC1=C(C(=O)OCC)C2(C(=O)Nc3ccc(C)cc32)C(C#N)=C(N)O1", "note": "(stereo unspecified)", "activity change, negative = inhibition": 0.66}
{"smiles": "CC(C)N1C(=O)/C(=C/C=C/c2ccco2)C(=O)N(Cc2ccco2)C1=O", "Potency": "12.6 µM (active)"}
{"smiles": "OC(c1ccncc1)(c1ccc(F)cc1)c1ccc(F)cc1", "activity change, negative = inhibition": -11.2}
{"smiles": "COc1ccc(NC(=O)c2c(C)nn(Cc3ccccc3Cl)c2Cl)cc1Cl", "activity change, negative = inhibition": -1.79}
{"smiles": "Clc1ccc(C(c2ccc(Cl)cc2)n2cc[n+](CC(OCc3ccc(Cl)cc3Cl)c3ccc(Cl)cc3Cl)c2)cc1", "note": "(stereo unspecified)", "Potency": "10 µM (active)"}
{"smiles": "CC(=Nc1ccc2c(c1)CCC2)c1c(O)n(C)c(=O)n(C)c1=O", "activity change, negative = inhibition": -8.7}
